From PubChem
NPSR antag – blocks cAMP signaling of the human neuropeptide S receptor | Q6W5P4 | CHO-NPSR cells, cAMP TR-FRET, antagonist mode | Potency, µM (highest dose often 38.3 µM), actives largely listed as inhibitors | 1% of 220,000 active; note: nearly all actives have a fitted effect of over 50% in size
ALOX12 inhib – inhibitors of human 12-lipoxygenase (ALOX12) | purified 12-hLO, xylenol orange hydroperoxide absorbance | 0.12% of 150,000 active | Potency, µM (highest dose often 57.1 µM), usual class: inhibitors | P18054; note: nearly all actives have a fitted effect of over 55% in size
Target sequence (P18054 whole entry, looked up): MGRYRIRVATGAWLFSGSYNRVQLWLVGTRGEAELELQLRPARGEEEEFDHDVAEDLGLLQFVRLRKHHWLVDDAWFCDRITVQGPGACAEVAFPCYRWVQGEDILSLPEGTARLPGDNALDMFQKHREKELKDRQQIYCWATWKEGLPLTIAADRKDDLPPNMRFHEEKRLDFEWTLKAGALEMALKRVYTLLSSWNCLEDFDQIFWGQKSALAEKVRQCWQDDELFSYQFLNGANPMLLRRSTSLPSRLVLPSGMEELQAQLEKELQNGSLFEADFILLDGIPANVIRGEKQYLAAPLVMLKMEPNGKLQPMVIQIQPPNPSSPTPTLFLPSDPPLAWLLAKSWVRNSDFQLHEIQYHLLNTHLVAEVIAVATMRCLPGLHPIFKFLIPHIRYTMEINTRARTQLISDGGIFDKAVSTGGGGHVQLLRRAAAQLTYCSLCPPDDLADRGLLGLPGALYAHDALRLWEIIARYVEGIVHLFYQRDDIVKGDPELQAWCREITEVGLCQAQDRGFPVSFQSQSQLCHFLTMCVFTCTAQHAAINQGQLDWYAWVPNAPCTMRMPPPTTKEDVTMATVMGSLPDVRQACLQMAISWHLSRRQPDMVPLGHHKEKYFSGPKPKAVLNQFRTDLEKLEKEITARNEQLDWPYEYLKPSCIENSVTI
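Hydroperoxide output read as Fe(III)-xylenol orange absorbance, 573-to-405 nm ratio, after 30 min reaction with 40 uM arachidonic acid. Enzyme: 150 nM purified human 12hLO, 15 min compound preincubation; 25 mM Hepes pH 7.0, room temperature.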
HTT aggregate – mutant huntingtin aggregation inhibition | Potency, µM (series often up to 46.1 µM), most hits filed as inhibitors | 1.1% of 220,000 active | PC12 HttQ103-GFP aggregates, Acumen cytometry, 40 h; note: nearly all actives have a fitted effect of over 60% in size
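Using laser scanning cytometry, GFP-positive aggregates were counted after lysis of PC12 cells induced with 100 nM tebufenozide to express HTT exon 1 Q103–GFP. Compounds were tested in titration.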
HTT ATP protect – Huntington cell model cytoprotection by ATP luminescence | Potency, µM (top dose mostly 56.4 µM), usual class: activators | 0.14% of 230,000 active | PC12 HTT-Q103 induced, cytoprotection, ATP luminescence, 40 h; note: nearly all actives have a fitted effect of over 45% in size
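Cells were plated at 1500 per well in phenol red-free DMEM with 5% equine and 5% calf serum. Tebufenozide (100 nM final) and compounds were added, then ATPlite reagent, and luminescence was read.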
PNC inhibitor – inhibitors of perinucleolar compartment assembly. AID 2417. 3.1% of 140,000 active. PC3M PTB-GFP, PNC prevalence imaging, 16 h; hits give low values. activity change (PNC), negative = inhibition, % at 10 µM;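 active = readout at or below -70, meaning at least 70% loss of cells showing the perinucleolar compartment, a nuclear body marking cancer cells; inconclusive = readout between -30 and a set limit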
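PC3M cells stably expressing PTB-GFP, 750–1000 cells/well, treated 16 h at 37 °C with compound (23 nl of library stock), in duplicate. After paraformaldehyde fixation and Hoechst stain, imaged at 20x; PNC prevalence scored by image analysis.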
IMPase cell inh – IMPase inhibition in cells; P97697; CHO-M1 cells, IP1 accumulation, HTRF TR-FRET ratio; inhibition (IP1 accumulation), % at 46.1 µM; 120,000 tested, under 10 active; AID 901; active = well fitted curve in the direction sought with a large enough effect in the signal ratio, not every such curve was filed as active; inconclusive = small, poorly fitted or top-dose-only effect, or a change in a side signal; inactive = no such curve, though single readings can be large or run the other way; the % refers to the signal ratio;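 note: cells stimulated with carbachol in lithium chloride buffer; higher means more IMPase inhibition seen as more IP1 and lower FRET ratio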
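Measured: the HTRF emission ratio (665/620 nm) plus the 620 nm donor channel, each fitted to the Hill equation to give AC50. Cells were CHO-M1 given compounds up to 46 uM and a 30 min carbachol stimulation at 37C.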
Large screens that a line does not name were inactive. A selection: hits, their analogues and other compounds. The true share with any hit is near 3.3%. Unless noted, calls come from the whole dose curve; as a rule, active = well fitted curve in the direction sought with a large enough effect; inconclusive = small, poorly fitted or top-dose-only effect, or another doubt; inactive = no such curve, though single readings can be large; an effect the other way counts as inactive or inconclusive.

O=C(O)c1ccccc1Cl	none (no result: NPSR antag, HTT aggregate, PNC inhibitor, IMPase cell inh)
Brc1ccccc1OCCCN1CCOCC1	PNC inhibitor -100
COC(=O)Cc1ccc(NC(=S)Nc2ccc(N3CCOCC3)cc2)cc1	none (no result: ALOX12 inhib, PNC inhibitor, IMPase cell inh)
COc1ccccc1CN1C(=O)CCC1(C)C(=O)NC1CCCCCC1 (stereo not drawn)	NPSR antag inconclusive, PNC inhibitor inconclusive
CCOc1ccc(C2NC(=O)c3n[nH]c(C)c32)cc1 (stereo not drawn)	PNC inhibitor inconclusive
CC(=O)NC(c1cccs1)c1cc([N+](=O)[O-])c2cccnc2c1O (stereo not drawn)	ALOX12 inhib inconclusive, HTT aggregate 3.2µM (no result: IMPase cell inh)
CN(C)c1ccc(/C=N/n2c(-c3ccccc3Br)n[nH]c2=S)cc1	none (no result: ALOX12 inhib, PNC inhibitor, IMPase cell inh)
Cc1ccc(C(=O)Nc2ccc(Cc3ccncc3)cc2)cc1[N+](=O)[O-]	NPSR antag inconclusive, HTT aggregate 13µM
O=c1[nH]c(S)nc2sc3c(c12)CCCC3	HTT aggregate inconclusive (no result: ALOX12 inhib, PNC inhibitor, IMPase cell inh)
Cn1c(=O)cc(NCc2ccccc2)[nH]c1=O	PNC inhibitor -91
CC(=O)c1ccc(N2C(=O)[C@@H]3C(C(=O)CCN4C(=O)c5ccccc5C4=O)=NN[C@@H]3C2=O)cc1	PNC inhibitor -108.4 (no result: IMPase cell inh)
Cc1cc(C)nc(-n2nc(C)c3c(C(=O)O)cc(-c4cccc(Br)c4)nc32)n1	none (no result: ALOX12 inhib, PNC inhibitor, IMPase cell inh)
COc1ccc([C@H]2[C@H](C(=O)OC(C)(C)C)N3N=Cc4ccccc4C3C23C(=O)c2ccccc2C3=O)cc1OC (stereo partly drawn)	NPSR antag 7.9µM (no result: HTT ATP protect, IMPase cell inh)
Cc1ccc(C(=O)N2CCN(c3ccc(NC(=O)c4ccc(Br)o4)cc3)CC2)cc1	none
CCCN1C[C@@H](CSC)C[C@H]2c3cccc4[nH]cc(c34)C[C@@H]21	none (no result: NPSR antag, HTT aggregate, PNC inhibitor)
Cc1ccc(S(=O)(=O)c2ccc(Cl)cc2)cc1S(=O)(=O)NC(C)C(=O)O (stereo not drawn)	PNC inhibitor -90 (no result: IMPase cell inh)
CCN(CC)CCCN(c1ccccc1)C1Cc2ccccc2C1	HTT aggregate inconclusive (no result: NPSR antag, ALOX12 inhib, PNC inhibitor, IMPase cell inh)
CCN1C(=O)[C@@H]2[C@H](C1=O)[C@@H]1C[C@H]3C(=O)N(CC)C(=O)[C@H]3[C@@H]3C1=C(C(=O)N1C(=O)O/C(=N\CC4CC4)[C@]31C)[C@@H]2C	none (no result: NPSR antag, HTT aggregate, PNC inhibitor, IMPase cell inh)
O=[N+]([O-])c1ccc(Cl)c(/C=N/N2CCN(Cc3ccccc3Cl)CC2)c1	PNC inhibitor inconclusive
COC(=O)CSc1nnc2n(-c3ccccc3)c(=O)c3c4c(sc3n12)COC(C(C)C)C4 (stereo not drawn)	none (no result: NPSR antag, ALOX12 inhib, HTT aggregate, HTT ATP protect, PNC inhibitor)
CCNc1ccc(Br)cc(C(=O)/C=C/c2ccc(Cl)cc2Cl)c1=O	ALOX12 inhib inconclusive, PNC inhibitor -100.0
CCC(C)NC(=O)c1ccccc1NS(=O)(=O)c1ccc(OC)c(OC)c1 (stereo not drawn)	none
Cc1ccc(-n2c(Cl)c(Cl)nc(Cl)c2=O)cc1	NPSR antag 10µM, HTT aggregate 4.5µM, PNC inhibitor inconclusive (no result: HTT ATP protect, IMPase cell inh)
CN1/C(=C\C=[N+](C)c2ccccc2)C(C)(C)c2ccccc21	HTT aggregate 6.3µM
CCn1cc(C(=O)NCC2CCCO2)c(=O)c2cc(S(=O)(=O)N3CCCCCC3)ccc21 (stereo not drawn)	NPSR antag 3.2µM
